PubChem BioAssay AID720690 (Broad Institute, 2013)
Potency and affinity values are given separately. Values without a mark were called inactive.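 Rule for the calls: active = every repeat run showing a signal drop whose fitted half-maximal concentration is at most twice the top tested concentration; inconclusive = repeat runs disagree, or flat partial drop, or poor fit; inactive = the rest.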

Assay: HEK293T cytotoxicity, dose response, cytotoxicity control for miR-122 modulator project, cell-based, activator set, cherry-pick (AID 720690);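 note: 0% = neutral control wells and -100% = MG132 cytotoxic control wells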
Conditions: HEK293T viability, CellTiter-Glo luminescence, 48 h; series mostly up to 26 µM; activity change, negative = cytotoxicity: at the top concentration

Row | Compound | activity change, negative = cytotoxicity
1 | COc1ccc(C2SCC(=O)Nc3c2c(=O)[nH]n3C2CCCCCC2)cc1 (centres undefined) | 1.34%
2 | COc1ccc2c(c1)c(CCN)c(C)n2Cc1ccccc1 | -8.74%
3 | O=C1NC(=O)N(CCC2=CCCCC2)C(=O)/C1=C\c1cccs1 | -3.88%
4 | O=C(c1ccco1)c1cn(Cc2ccccc2Cl)c2ccccc12 | -11.6%
